# Laboratory results taken from the supplement of paper PMC8728848.
# Many of the other results were omitted from the sample, so the strongest signals are more common in it than they were.
# Experiments:
# Assay in all cases: glycan array binding signal (z-score within array); higher = stronger binding
# Settings in all cases: glycan notation: IUPAC condensed, linker removed
# [1] = molecular target: Fuc(a1-2)Gal(b1-4)[Fuc(a1-3)]GlcNAc(b1-3)Gal(b1-4)[Fuc(a1-3)]GlcNAc
# Summary of the method: (§1)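 Columns mapping to the same glycan were averaged after glycan names were converted to IUPAC-condensed notation. The data come from 3228 arrays in the Consortium for Functional Glycomics database, limited to those with an available protein sequence. Binding is reported as a within-array Z-score averaged across arrays of one protein sequence and across linkers.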
# [2] = molecular target: Fuc(a1-2)[Gal(a1-3)]Gal(b1-3)GalNAc(b1-3)Gal(a1-4)Gal(b1-4)Glc
# Summary of the method: as §1
# [3] = molecular target: Fuc(a1-2)[Gal(a1-3)]Gal(b1-4)GlcNAc(b1-2)Man(a1-3)[Fuc(a1-2)[Gal(a1-3)]Gal(b1-4)GlcNAc(b1-2)Man(a1-6)]Man(b1-4)GlcNAc(b1-4)[Fuc(a1-6)]GlcNAc
# Summary of the method: as §1
# [4] = molecular target: Fuc(a1-2)[Gal(a1-3)]Gal(b1-4)GlcNAc(b1-3)GalNAc
# Summary of the method: as §1
# [5] = molecular target: Fuc(a1-2)[GalNAc(a1-3)]Gal(b1-3)GlcNAc(b1-2)Man(a1-3)[Fuc(a1-2)[GalNAc(a1-3)]Gal(b1-3)GlcNAc(b1-2)Man(a1-6)]Man(b1-4)GlcNAc(b1-4)[Fuc(a1-6)]GlcNAc
# Summary of the method: as §1
# [6] = molecular target: Fuc(a1-2)[GalNAc(a1-3)]Gal(b1-4)GlcNAc(b1-2)Man(a1-3)[Fuc(a1-2)[GalNAc(a1-3)]Gal(b1-4)GlcNAc(b1-2)Man(a1-6)]Man(b1-4)GlcNAc(b1-4)[Fuc(a1-6)]GlcNAc
# Summary of the method: as §1
# [7] = molecular target: Fuc(a1-2)[GalNAc(b1-3)]Gal
# Summary of the method: as §1
# Fuc(a1-4)GlcNAc = molecular target: Fuc(a1-4)GlcNAc
# Summary of the method: as §1
# Gal(a1-3)Gal = molecular target: Gal(a1-3)Gal
# Summary of the method: as §1
# [8] = molecular target: Gal(a1-3)Gal(b1-4)GlcNAc(b1-2)Man(a1-3)[Gal(a1-3)Gal(b1-4)GlcNAc(b1-2)Man(a1-6)]Man(b1-4)GlcNAc(b1-4)GlcNAc
# Summary of the method: as §1
# [9] = molecular target: Gal(b1-3)GlcNAc(b1-3)Gal(b1-4)GlcNAc(b1-6)[Gal(b1-3)GlcNAc(b1-3)]Gal(b1-4)Glc
# Summary of the method: as §1
# [10] = molecular target: Gal(b1-3)GlcNAc(b1-3)Gal(b1-4)[Fuc(a1-3)]GlcNAc
# Summary of the method: as §1
# [11] = molecular target: Gal(b1-3)[Fuc(a1-4)]GlcNAc
# Summary of the method: as §1
# [12] = molecular target: Gal(b1-4)GlcNAc(b1-2)Man(a1-3)[Gal(b1-4)GlcNAc(b1-2)Man(a1-6)]Man(b1-4)GlcNAc(b1-4)GlcNAc
# Summary of the method: as §1
# [13] = molecular target: Gal(b1-4)GlcNAc(b1-3)Gal(b1-4)GlcNAc(b1-2)Man(a1-3)[Gal(b1-4)GlcNAc(b1-3)Gal(b1-4)GlcNAc(b1-2)Man(a1-6)]Man(b1-4)GlcNAc(b1-4)GlcNAc
# Summary of the method: as §1
# [14] = molecular target: Gal(b1-4)GlcNAc(b1-3)Gal(b1-4)GlcNAc(b1-2)Man(a1-3)[Gal(b1-4)GlcNAc(b1-3)Gal(b1-4)GlcNAc(b1-2)Man(a1-6)]Man(b1-4)GlcNAc(b1-4)[Fuc(a1-6)]GlcNAc
# Summary of the method: as §1
# [15] = molecular target: Gal(b1-4)GlcNAc(b1-3)Gal(b1-4)GlcNAc(b1-3)Gal(b1-4)GlcNAc(b1-2)[Gal(b1-4)GlcNAc(b1-3)Gal(b1-4)GlcNAc(b1-3)Gal(b1-4)GlcNAc(b1-6)]Man(a1-6)[Gal(b1-4)GlcNAc(b1-3)Gal(b1-4)GlcNAc(b1-3)Gal(b1-4)GlcNAc(b1-2)Man(a1-3)]Man(b1-4)GlcNAc(b1-4)[Fuc(a1-6)]GlcNAc
# Summary of the method: as §1
# [16] = molecular target: Gal(b1-4)GlcNAc(b1-3)Gal(b1-4)GlcNAc(b1-3)Gal(b1-4)GlcNAc(b1-3)Gal(b1-4)GlcNAc(b1-2)Man(a1-3)[Gal(b1-4)GlcNAc(b1-3)Gal(b1-4)GlcNAc(b1-3)Gal(b1-4)GlcNAc(b1-3)Gal(b1-4)GlcNAc(b1-2)Man(a1-6)]Man(b1-4)GlcNAc(b1-4)[Fuc(a1-6)]GlcNAc
# Summary of the method: as §1
# [17] = molecular target: Gal(b1-4)GlcNAc(b1-3)Gal(b1-4)GlcNAc(b1-3)Gal(b1-4)GlcNAc(b1-3)Gal(b1-4)GlcNAc(b1-3)Gal(b1-4)GlcNAc(b1-2)Man(a1-3)[Gal(b1-4)GlcNAc(b1-3)Gal(b1-4)GlcNAc(b1-3)Gal(b1-4)GlcNAc(b1-3)Gal(b1-4)GlcNAc(b1-3)Gal(b1-4)GlcNAc(b1-2)Man(a1-6)]Man(b1-4)GlcNAc(b1-4)GlcNAc
# Summary of the method: as §1
# [18] = molecular target: Gal(b1-4)GlcNAc(b1-3)Gal(b1-4)GlcNAc(b1-3)Gal(b1-4)GlcNAc(b1-3)Gal(b1-4)GlcNAc(b1-3)Gal(b1-4)GlcNAc(b1-2)Man(a1-3)[Gal(b1-4)GlcNAc(b1-3)Gal(b1-4)GlcNAc(b1-3)Gal(b1-4)GlcNAc(b1-3)Gal(b1-4)GlcNAc(b1-3)Gal(b1-4)GlcNAc(b1-2)Man(a1-6)]Man(b1-4)GlcNAc(b1-4)[Fuc(a1-6)]GlcNAc
# Summary of the method: as §1
# [19] = molecular target: Gal(b1-4)GlcNAc(b1-3)Gal(b1-4)GlcNAc(b1-3)Gal(b1-4)GlcNAc(b1-3)Gal(b1-4)GlcNAc(b1-3)Gal(b1-4)GlcNAc(b1-3)Gal(b1-4)GlcNAc(b1-2)Man(a1-3)[Gal(b1-4)GlcNAc(b1-3)Gal(b1-4)GlcNAc(b1-3)Gal(b1-4)GlcNAc(b1-3)Gal(b1-4)GlcNAc(b1-3)Gal(b1-4)GlcNAc(b1-3)Gal(b1-4)GlcNAc(b1-2)Man(a1-6)]Man(b1-4)GlcNAc(b1-4)GlcNAc
# Summary of the method: as §1
# [20] = molecular target: Gal(b1-4)GlcNAc(b1-6)GalNAc
# Summary of the method: as §1
# Gal3S(b1-4)Glc6S = molecular target: Gal3S(b1-4)Glc6S
# Summary of the method: as §1
# Gal6S(b1-4)GlcNAc = molecular target: Gal6S(b1-4)GlcNAc
# Summary of the method: as §1
# Gal6S(b1-4)GlcNAc6S = molecular target: Gal6S(b1-4)GlcNAc6S
# Summary of the method: as §1
binder,measurement,setting,value
SP15308B-bot-339-22-339 (Bacteroides ovatus) (protein) NEWEDEQYEQYVSFKAPIASGSDGVTTIYVRYKDNGKVTYQLPIIVSGSTVNSQDRDIHIAVDKDTLKTLNIERFSLYRPELWYTEMEEDKYEFPETVHIPAGSCVELLNIDFNLQDIDMLEKWVLPLTIVDDGSYAYQSHPRKNYAKALLKVVPFNNYSGSYTASSMKVYTYINGKPDTNARTTDKRTGYVVDNNSIFFYAGLINEDMDKDMRKKYKINVHFKEDGTLDMKQDDPSNEMEFELIGTPTYSSTSVMDATRPYLERRYVQIMFEYDFQDFTYGGSGTEVIPIKYRVAGSMTLLRNINTQIPDEDQQIEW,glycan array binding signal (z-score),[1],-0.601
same,glycan array binding signal (z-score),[2],-0.087
same,glycan array binding signal (z-score),[3],0.241
same,glycan array binding signal (z-score),[4],-0.515
same,glycan array binding signal (z-score),[5],-0.323
same,glycan array binding signal (z-score),[6],-0.388
same,glycan array binding signal (z-score),[7],0.15
same,glycan array binding signal (z-score),Fuc(a1-4)GlcNAc,2.58
same,glycan array binding signal (z-score),Gal(a1-3)Gal,0.449
same,glycan array binding signal (z-score),[8],3.88
same,glycan array binding signal (z-score),[9],-0.129
same,glycan array binding signal (z-score),[10],-0.548
same,glycan array binding signal (z-score),[11],-0.425
same,glycan array binding signal (z-score),[12],-0.534
same,glycan array binding signal (z-score),[13],2.8
same,glycan array binding signal (z-score),[14],2.57
same,glycan array binding signal (z-score),[15],2.24
same,glycan array binding signal (z-score),[16],7.12
same,glycan array binding signal (z-score),[17],1.84
same,glycan array binding signal (z-score),[18],0.658
same,glycan array binding signal (z-score),[19],6.94
same,glycan array binding signal (z-score),[20],0.182
same,glycan array binding signal (z-score),Gal3S(b1-4)Glc6S,-0.337
same,glycan array binding signal (z-score),Gal6S(b1-4)GlcNAc,1.87
same,glycan array binding signal (z-score),Gal6S(b1-4)GlcNAc6S,-0.252
